Reference: PubChem BioAssay (NCI)
About 83,000 compounds went through this panel and 20% of them were active in at least one assay; those are over-represented in the sample as a whole.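 Compound tested at a single concentration for 48 hours in 96-well plates; a percent growth value below 10 was scored as active.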 Values without a mark were called inactive. Activity calls are given as the source filed them.

What was measured:
Assay in all cases: NCI-60 one-dose screen, 48 h (100 = growth as untreated, 0 = no growth, -100 = all killed)
Settings in all cases: 10 µM unless noted
BT-549 breast = test system: BT-549 breast
MDA-MB-435 melanoma = test system: MDA-MB-435 melanoma
SW-620 colon = test system: SW-620 colon
MCF7 breast = test system: MCF7 breast
HCT-116 colon = test system: HCT-116 colon
HCC-2998 colon = test system: HCC-2998 colon
KM12 colon = test system: KM12 colon
T-47D breast = test system: T-47D breast

Row | SMILES | growth (BT-549 breast) [%] | growth (MDA-MB-435 melanoma) | growth (SW-620 colon) | growth (MCF7 breast) | growth (HCT-116 colon) | growth (HCC-2998 colon) | growth (KM12 colon) | growth (T-47D breast)
1 | COc1cc(-c2cc3cc(O)ccc3oc2=O)cc(OC)c1OC | 106 | 90.7% | 108% | 87.2% | 88.9% | 116% | 93.2% | 
2 | Cc1cc(N2CCOCC2)nc(N(CCCNc2ccnc3cc(Cl)ccc23)Cc2ccco2)n1 |  | -20.1% (active) | 21.4% | 15.5% | 7.37% (active) | 87.9% | 33.3% | 35.3%
3 | Cc1cc(N(CCCNc2ccnc3cc(Cl)ccc23)Cc2ccco2)nc(N2CCOCC2)n1 |  | 62.9% | 63.3% | 63.4% | 43.8% | 87.4% | 79.3% | 88.5%
4 | C/C(Cc1ccc(Cl)cc1)=C(/c1ccc(Cl)cc1)c1ccc(OCCN2CCCC2)cc1 |  | 82% | 58.6% | 31% | 30.7% | 68.7% | 53.8% | 66.3%
5 | O=C(/C=C/c1cccc2ccccc12)Nc1ncc(Cc2ccccc2)s1 | 24.8 | -64.7% (active) | 13.7% | 10.8% | 8.93% (active) | 54.3% | 15.8% | 
6 | Cc1cc(C)nc(NC(N)=NCCc2ccccc2)n1 |  | -7.44% (active) | 32.2% | 17.3% | 27.9% | 94.5% | 22.5% | 36.1%
7 | CN(C)c1ccc(-c2ccc(-c3ccc(C(=N)N)c(F)c3)s2)cc1 |  | -95.4% (active) | -75% (active) | -69.7% (active) | -89.3% (active) | -95.4% (active) | -87.9% (active) | -60.3% (active)
8 | COc1ccc(/C=C/C(=O)c2ccc([N+](=O)[O-])cc2)cc1 |  | 106% | 111% | 96% | 99.2% | 105% | 98.6% | 98%
9 | C=C(C)[C@@H]1CC[C@]2(C=NCCCNCCCCNCCCN)CC[C@]3(C)[C@H](CC[C@@H]4[C@@]5(C)CCCNC(C)(C)[C@@H]5CC[C@]43C)[C@@H]12 | 98.2 | 94.8% | 88.4% | 89.4% | 77.7% | 100% | 98.2% | 
10 | COc1cc2c(cc1-c1c(C)noc1C)ncc1nc(C3CCC(F)(F)CC3)n([C@@H](C)COC(F)F)c12 |  |  | 62.5% | 13.6% | 34.1% | 52.3% | 41.8% | 29.2%
11 | O=C(O)c1cccc2c1C(=O)N(c1ccc3c(c1)Cc1ccccc1-3)C2=O |  | 111% | 105% | 93.9% |  | 102% | 109% | 106%
12 | O=C(/C=C/c1cccc(O)c1)c1ccccc1O |  | 76% | 86.3% | 63.5% | 78.1% | 98% | 72.5% | 91.2%
13 | C=C1C(=O)O[C@H]2[C@H]1CC/C(COC(=O)NCc1c[nH]c3ccccc13)=C\CC[C@@]1(C)O[C@@H]21 |  |  | 2.62% (active) | 17.1% | -12.3% (active) | 97.9% | 96.9% | 37.8%
14 | C/C(=N\Nc1cc(C)c2ccccc2n1)c1ccccn1 |  | -90.9% (active) | 7.9% (active) | -82.9% (active) | -76.2% (active) | 4.77% (active) | 4.67% (active) | 16.5%
15 | CC1(C)C(=O)/C(=C\c2ccco2)C[C@]2(C)[C@H]3CC[C@@H]4[C@@H](C(=O)/C=C/c5ccco5)CC[C@@]4(C)[C@]3(C)CC[C@@H]12 |  | 4.33% (active) | 71.1% | 62% | 61.8% | 108% | 101% | 35%
16 | O=C(CI)Nc1ccc(O)c2ccccc12 |  |  | -68.9% (active) | 0.823% (active) | -59.5% (active) | 82.4% | 64.8% | -52% (active)
17 | Oc1ccccc1/C=N\NC(=S)Nc1ccc(F)cc1 |  | 21.8% | 41.5% | 16.9% | 25.8% | 39.7% | 23.2% | 42%
18 | O=C1C=C(C(O)c2ccc(O)cc2)C(=O)c2ccccc21 (stereo unspecified) |  |  | 97.4% | 94.1% | 96.1% | 97% | 107% | 80.2%
19 | C=C(C)[C@@H]1CC[C@]2(CN)CC[C@]3(C)[C@H](CC[C@@H]4[C@@](C)(CCCN)[C@H](C(=C)C)CC[C@]43C)[C@@H]12 |  |  | 88.9% | 71.8% | 50.1% | 77% | 88.1% | 88.6%
20 | N#CC1c2ccccc2-c2ccccc2N1C(=O)c1ccccc1 (stereo unspecified) |  | -13.6% (active) | 27.3% | 22.3% | 6.83% (active) | -46.1% (active) | 5.94% (active) | 73.7%
21 | Cc1cc(N2CCN(C)CC2)nc(N(CCNc2ccnc3cc(Cl)ccc23)Cc2ccco2)n1 | 31.1 | -39.8% (active) | 38.2% | 17.1% | 17.1% | 92.7% | 34.2% | 
22 | COc1cccc(NC(=O)c2sc3nc4c(cc3c2N)C(=O)CCC4)c1 | 29.9 | -37.2% (active) | 23.6% | 29.4% | 17.6% | 19.9% | 16.6% | 
23 | Cc1ccc(-c2nc([P+](c3ccccc3)(c3ccccc3)c3ccccc3)c(N3C[C@H]4C[C@H](C3)c3cccc(=O)n3C4)o2)cc1 |  | 44.4% | 85.6% | 67.3% | 88.2% | 71.3% | 43.6% | 
24 | O=C(O[C@@H]1Cc2c(O)cc(O)cc2O[C@@H]1c1cc(O)c(O)c(O)c1)c1cc(O)c2c(c1)OCO2 | 96.2 | 105% | 106% | 100% | 86.3% | 104% | 101% | 
25 | O=c1[nH]c2c3ccncc3cc(-c3cccc(Cl)c3)c2c2cnccc12 | 22 | 64.9% | 58.3% | 22.7% | -31.5% (active) | 61.5% | 34.7% | 
26 | Fc1ccc(Nc2nnc(-c3ccc(Cl)cc3)o2)cc1 | 99 | 111% | 105% | 75.4% | 85.1% | 98.9% | 97.8% | 
27 | O=P(O)(c1ccccc1)c1ccccc1I | 100 | 104% | 94.9% | 96.6% | 76.7% | 107% | 103% | 
28 | CC1(C)C(=O)CC[C@]2(C)[C@H]3C(=O)C=C4[C@@H]5C[C@@](C)(C(=O)NCCNCCN)CC[C@]5(C)CC[C@@]4(C)[C@]3(C)CC[C@@H]12 | 91.7 | 101% | 102% | 90.6% | 83.2% | 101% | 98.7% | 
29 | Cc1ccc(Nc2c(C(N)=O)cnc3ccc(S(=O)(=O)Nc4cc(C)on4)cc23)cc1 | 105 | 103% | 105% | 93.9% | 94% | 107% | 103% | 
